Some test systems named below: NCI-H23 lung; NCI-H226 lung; NCI-H322M lung; HOP-62 NSCLC; NCI-H460 lung; HOP-92 NSCLC; NCI-H522 lung; A549/ATCC NSCLC; 786-0 renal; COLO 205 colon; DU-145 prostate; K-562 leukemia; MALME-3M melanoma; MDA-MB-231 breast; RXF 393 renal; SF-268 CNS; SF-295 CNS; SF-539 CNS; UACC-257 melanoma; M14 melanoma.
What all share (assay): NCI-60 one-dose screen, 48 h (100 = growth as untreated, 0 = no growth, -100 = all killed)
Conditions in all cases: 10 µM unless noted

Compounds without any hit were thinned out: in the full panel of roughly 83,000, 20% have a hit.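 Results are percent growth after 48 hours of single-concentration exposure. 100 means growth as in untreated cells, lower positive values show inhibition; negative values down to -100 show cell death.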 Values without a mark were called inactive. The source made the active and inactive calls. How the source made its calls: active means growth percent below 10; inactive means the rest.

In the case of `CCOC(=O)C#Cc1c(C(=O)OCC)nnn1Cc1ccc([N+](=O)[O-])cc1`, the growth is 86.2% in the assay with NCI-H23 lung; 70.4% with NCI-H226 lung; 100% with NCI-H322M lung; 113% in the assay on HOP-62 NSCLC; 98.7% in the assay on NCI-H460 lung; 40.6% in the assay with HOP-92 NSCLC. Besides, the growth with NCI-H522 lung is -33.4% (active); in the assay with A549/ATCC NSCLC it was 96.1%; with 786-0 renal, 65.6%; in the assay on COLO 205 colon it was -22.2% (active); in the assay with DU-145 prostate it was 10.4%; with K-562 leukemia, 4.56% (active). In addition, the growth is 53.8% in the assay with MALME-3M melanoma; 83.1% in the assay on MDA-MB-231 breast; -58.4% (active) in the assay on RXF 393 renal; 87.4% in the assay with SF-268 CNS; 99.8% in the assay with SF-295 CNS; 47.3% in the assay on SF-539 CNS. The growth is 42% in the assay with UACC-257 melanoma and 43.8% in the assay with M14 melanoma.
As for `Nc1ncnc2c1C(c1ccccc1)c1ccc3ccccc3c1O2` (stereo not given), the growth in the assay with NCI-H23 lung was 77.5%; with NCI-H226 lung, 77.6%; in the assay on NCI-H322M lung, 88%; in the assay with HOP-62 NSCLC, 68.5%; in the assay with NCI-H460 lung, 103%; with HOP-92 NSCLC, 45.1%. In addition, the growth was 53.8% with NCI-H522 lung; 86% with A549/ATCC NSCLC; 89.7% in the assay with 786-0 renal; 92.8% in the assay with COLO 205 colon; 99.8% in the assay with DU-145 prostate; 70% in the assay with K-562 leukemia. Further, the growth is 110% in the assay on MALME-3M melanoma; 89.1% in the assay on MDA-MB-231 breast; 104% with RXF 393 renal; 84.7% in the assay on SF-268 CNS; 88% with SF-295 CNS; 90.7% with SF-539 CNS. Besides, the growth was 79.7% in the assay on UACC-257 melanoma and 95.8% in the assay with M14 melanoma.
Turning to `O=C(Cn1cc(CSc2nc3ccccc3o2)nn1)Nc1ccc(F)cc1F`, the growth in the assay on NCI-H23 lung was 96%; in the assay on NCI-H226 lung it was 86.2%; in the assay on NCI-H322M lung, 104%; with HOP-62 NSCLC, 114%; in the assay on NCI-H460 lung it was 117%; with HOP-92 NSCLC it was 114%. In addition, the growth in the assay with NCI-H522 lung was 111%; in the assay on A549/ATCC NSCLC, 113%; in the assay with 786-0 renal, 119%; with COLO 205 colon, 127%; in the assay on DU-145 prostate, 124%; in the assay with K-562 leukemia it was 107%. The growth with MALME-3M melanoma was 106%; in the assay on MDA-MB-231 breast, 112%; with RXF 393 renal it was 103%; in the assay on SF-268 CNS, 115%; in the assay on SF-295 CNS it was 106%; in the assay on SF-539 CNS, 106%. The results for the growth in the assay with UACC-257 melanoma and in the assay on M14 melanoma were 103% and 108%, respectively.
For `Nc1ncnc2c1N=C(c1ccc(Br)cc1)CC(c1cccc(Nc3ccnc4cc(C(F)(F)F)ccc34)c1)N2` (stereo not given), the growth is 62.7% in the assay on NCI-H23 lung; 67.3% with NCI-H226 lung; 95.6% in the assay with NCI-H322M lung; 60.1% in the assay on HOP-62 NSCLC; 59.1% in the assay on NCI-H460 lung; 41.4% with HOP-92 NSCLC. Besides, the growth with NCI-H522 lung is 74%; in the assay on A549/ATCC NSCLC, 55.2%; in the assay with 786-0 renal it was 53.7%; in the assay with COLO 205 colon, 54.6%; with DU-145 prostate, 85.6%; in the assay on K-562 leukemia, 23%. Further, the growth with MALME-3M melanoma was 76.8%; in the assay on MDA-MB-231 breast, 55.9%; in the assay with RXF 393 renal it was 38.5%; with SF-268 CNS, 55.5%; in the assay on SF-295 CNS it was 52.2%; in the assay with SF-539 CNS it was 70.8%. The results for the growth in the assay on UACC-257 melanoma and in the assay on M14 melanoma were 66.6% and 60.1%, respectively.
For `O=C(Nc1ccc(Oc2cccc(F)c2)c(Cl)c1)c1cccnc1`, the growth was 44.9% in the assay on NCI-H23 lung; 56.9% in the assay on NCI-H226 lung; 50.8% in the assay on NCI-H322M lung; 34% in the assay with HOP-62 NSCLC; 24.7% in the assay on NCI-H460 lung; 63.4% in the assay with HOP-92 NSCLC. For the same compound, the growth in the assay with NCI-H522 lung was 36.2%; in the assay on A549/ATCC NSCLC it was 35.5%; in the assay with 786-0 renal, 40.9%; in the assay with COLO 205 colon it was 22.7%; in the assay on DU-145 prostate it was 21.8%; with K-562 leukemia, 16.2%. Further, the growth in the assay on MALME-3M melanoma was 47.2%; in the assay on MDA-MB-231 breast, 60.2%; in the assay on RXF 393 renal, 13.5%; with SF-268 CNS, 53.7%; in the assay on SF-295 CNS, 40.1%; in the assay on SF-539 CNS, 4.06% (active). Also, the growth was 56.1% in the assay on UACC-257 melanoma and 15.9% in the assay on M14 melanoma.
As to `O=C(O)c1cn(C2CC2)c2cc(N3CCN(Cc4ccc5ccccc5c4O)CC3)c(F)cc2c1=O`, the growth was 26.4% in the assay on NCI-H23 lung; 9.01% (active) in the assay with NCI-H226 lung; 23.4% with NCI-H322M lung; -31% (active) in the assay on HOP-62 NSCLC; 6.73% (active) in the assay on NCI-H460 lung; -6.42% (active) with HOP-92 NSCLC. In addition, the growth in the assay with NCI-H522 lung was 24.8%; with A549/ATCC NSCLC, -23.4% (active); in the assay with 786-0 renal, 38.3%; in the assay on COLO 205 colon, 33.4%; in the assay on DU-145 prostate it was 11.2%; in the assay on K-562 leukemia it was 62%. Further, the growth with MALME-3M melanoma was 13.9%; in the assay on MDA-MB-231 breast it was 48.4%; in the assay with RXF 393 renal, -23.2% (active); in the assay on SF-268 CNS, 57.1%; with SF-295 CNS, 44.2%; in the assay on SF-539 CNS, -4.68% (active). In addition, the growth was 38.5% in the assay on UACC-257 melanoma and 48% in the assay with M14 melanoma.
Regarding `CCOC(=O)NC(C)C`, the growth in the assay on NCI-H23 lung was 106%; in the assay on NCI-H226 lung, 112%; in the assay on NCI-H322M lung, 107%; with HOP-62 NSCLC, 93.4%; in the assay on NCI-H460 lung, 115%; in the assay on HOP-92 NSCLC it was 79.6%. The growth was 99.3% with NCI-H522 lung; 95.7% in the assay with A549/ATCC NSCLC; 95.6% in the assay on 786-0 renal; 129% in the assay with COLO 205 colon; 120% with DU-145 prostate; 87.6% in the assay with K-562 leukemia. Further, the growth with MALME-3M melanoma is 104%; in the assay on MDA-MB-231 breast, 112%; with RXF 393 renal it was 77.4%; in the assay on SF-268 CNS, 109%; in the assay on SF-295 CNS, 118%; with SF-539 CNS, 95.9%. Further, the growth in the assay on UACC-257 melanoma is 95%; with M14 melanoma, 102%.

These data come from PubChem BioAssay (NCI).
